# Measured values as given in PubChem BioAssay.
# Inconclusive results are not listed. Calls of active or inactive are those of the source. Rule as the data show it, unless noted: active = inhibition above about 80%; inactive = the rest.
# Legend:
# [1] = compounds altering viability of human ES cells (AID 493140; call rule not given here;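 also: cells exposed to compounds for four days before counting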); details: human embryonic stem cell survival screen; stronger effect = higher value
# [2] = MELAS cybrid and Rieske KO viability enhancers – cell-based, MELAS cybrids, Rieske KO mouse fibroblasts, CellTiter-Glo, primary screen (AID 1508586;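 active = mean z-score across replicates of 1.96 or higher in either the MELAS or the Rieske mutant cell line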;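 also: z relative to plate mean and SD of compound and empty wells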); details: low glucose
# [3] = growth inhibition, single agent or in combination, cell-based, chromothripsis tumors, cisplatin or BGB combos (AID 1671449); details: LFS_MB_P medulloblastoma cells;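 also: cells exposed for 96 hours; 0% = vehicle DMSO and 100% = killing by high DMSO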
# [4] = growth inhibition, single agent and combos, cell-based, chromothripsis tumors, cisplatin or BGB combos (AID 1671450); details: HDN33 neuroblastoma cells, stronger effect = higher value;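 also: cells exposed to compound for four days; 0% = vehicle DMSO and 100% = cell killing by high DMSO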
# [5] = growth inhibition, single agents and combos, ICB984, cell-based, cisplatin or BGB combos, synergistic combos for chromothripsis tumors (AID 1671451; call rule not given here;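 also: cells exposed for 96 hours before readout; 0% = vehicle DMSO and 100% = killing by high DMSO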); details: ICB984 medulloblastoma cells, drug combinations, stronger effect = higher value
# [6] = growth inhibition, single agents and combos, LFS_MB_1R, cell-based, cisplatin or BGB combos, synergistic combos for chromothripsis tumors (AID 1671452); details: LFS_MB_1R medulloblastoma cells, stronger effect = higher value;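 also: cells exposed for 96 hours before readout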
# [7] = growth inhibition, single agents and combos, HTB85, cell-based, BGB or cisplatin IC20 combos, synergistic combos for chromothripsis tumors (AID 1671453); details: HTB85 osteosarcoma cells, drug combinations, stronger effect = higher value;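 also: cells exposed for 96 hours before readout; 0% = vehicle DMSO and 100% = high DMSO killing control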
# [8] = growth inhibition, single agents and combos, CRL2098, cell-based, BGB or cisplatin IC20 combos, synergistic combos for chromothripsis tumors (AID 1671454); details: CRL2098 osteosarcoma cells, drug combinations, stronger effect = higher value;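 also: cells exposed for 96 h before readout; 0% = vehicle DMSO and 100% = killing by high DMSO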
# [9] = growth inhibition, single agents and combos, HD-MB03, cell-based, BGB or cisplatin IC20 combos, synergistic combos for chromothripsis tumors (AID 1671455; in the data active = inhibition above about 83%;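 also: 0% = vehicle DMSO and 100% = high DMSO as cytotoxic control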); details: HD-MB03 medulloblastoma cells, stronger effect = higher value
# [10] = growth inhibition, single agents and combos, UWB1.289, cell-based, BGB or cisplatin combos, synergistic combos for chromothripsis tumors (AID 1671456); details: UWB1.289 ovarian carcinoma cells, stronger effect = higher value;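 also: cells exposed to compound for four days; 0% = vehicle DMSO and 100% = killing by high DMSO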
# [11] = growth inhibition, single agents and combos, LFS_MB_2R, cell-based, cisplatin combos, synergistic combos for chromothripsis tumors (AID 1671457); details: LFS_MB_2R medulloblastoma cells, stronger effect = higher value;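 also: cells exposed to compound for four days before readout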
# [12] = growth inhibition, MDA-MB-436, cell-based, BGB or cisplatin combos, synergistic combos for chromothripsis tumors (AID 1671458; call rule not given here;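 also: cells exposed for 96 hours; 0% = vehicle DMSO and 100% = killing by high DMSO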); details: MDA-MB-436 breast carcinoma growth inhibition, drug combinations, stronger effect = higher value
# [13] = UWB1.289_BRCA1 ovarian cancer growth, cell-based, BGB or cisplatin combinations (AID 1671459); details: UWB1.289 BRCA1 ovarian carcinoma, drug combinations, stronger effect = higher value
# [14] = drug combination toxicity in non-malignant astrocytes – cell-based, BGB or cisplatin IC20 combos, cytotoxicity control for chromothriptic childhood tumor combination screen (AID 1671460); details: Human astrocytes, viability inhibition, drug combinations, at 0.5 µM, stronger effect = higher value;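 also: cells exposed to compounds for 96 hours before viability readout; 0% = vehicle and 100% = killing control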
# [15] = BT084 cell growth, single and combined drugs, ICGC_MB145, cisplatin and BGB IC40 combos (AID 1671461); details: BT084 medulloblastoma cells, drug combinations, stronger effect = higher value;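 also: cells exposed to drugs for 96 hours; 0% = vehicle DMSO and 100% = high DMSO full killing control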
# [16] = RCMB18 cell growth, single agent and combined, cisplatin and BGB IC40 combos (AID 1671462); details: RCMB18 medulloblastoma cells, stronger effect = higher value;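 also: cells exposed to compound for four days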
# [17] = CRL1545 cell growth, single agent and combined, cisplatin and BGB IC20 combos (AID 1671464); details: CRL1545 osteosarcoma cells, stronger effect = higher value;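 also: cells exposed to compound for 96 hours before readout; 0% = vehicle DMSO and 100% = high DMSO killing control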
# [18] = viability loss in pontine glioma line – cell-based, SU-DIPG-XVII, MIPE5.0, CellTiter-Glo, qHTS, dose response (AID 1347060; cut-off not given, nearly all actives have AC50 up to about 26 µM); details: CellTiter-Glo ATP luminescence
# [19] = molecular target: NAD(+) hydrolase SARM1 (Homo sapiens) (UniProt Q6SZW1); assay: blocking NAD cleavage by SARM1 SAM-TIR – cell lysate, NAD-Glo luminescence (AID 1508614;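 active = compound whose remaining NAD level is above about 45 nM, limit read from the data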;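 also: higher remaining NAD means stronger inhibition of SARM1 NADase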); details: SAM-TIR HEK293T lysate NADase, at 1 µM, stronger effect = higher value
# [20] = tested on: Aerobactin synthetase IucA (Klebsiella pneumoniae); assay: inhibition of K. pneumoniae IucA enzyme – biochemical, Tocris library, absorbance (AID 1345561; call rule not given here;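 also: 100% = enzyme without compound and 0% = no enzyme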); details: purified IucA enzyme assay, absorbance (OD) read-out; stronger effect = lower value;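 tested at 8 µM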
# [21] = MELAS cybrid survival, CellTiter-Glo 48 h, stronger effect = higher value
# [22] = Rieske KO mouse fibroblast survival, CellTiter-Glo 72 h
# [23] = measured here: combination with BGB IC40, at 0.05 µM
# [24] = measured here: with BGB IC20 combination, at 0.5 µM
# [25] = measured here: with cisplatin IC20 combination, at 0.5 µM
# [26] = measured here: combination with cisplatin, at 0.5 µM
# [27] = measured here: combination with cisplatin, at 5 µM
# NAD(+) hydrolase SARM1 (Homo sapiens), sequence (Q6SZW1 whole entry, looked up): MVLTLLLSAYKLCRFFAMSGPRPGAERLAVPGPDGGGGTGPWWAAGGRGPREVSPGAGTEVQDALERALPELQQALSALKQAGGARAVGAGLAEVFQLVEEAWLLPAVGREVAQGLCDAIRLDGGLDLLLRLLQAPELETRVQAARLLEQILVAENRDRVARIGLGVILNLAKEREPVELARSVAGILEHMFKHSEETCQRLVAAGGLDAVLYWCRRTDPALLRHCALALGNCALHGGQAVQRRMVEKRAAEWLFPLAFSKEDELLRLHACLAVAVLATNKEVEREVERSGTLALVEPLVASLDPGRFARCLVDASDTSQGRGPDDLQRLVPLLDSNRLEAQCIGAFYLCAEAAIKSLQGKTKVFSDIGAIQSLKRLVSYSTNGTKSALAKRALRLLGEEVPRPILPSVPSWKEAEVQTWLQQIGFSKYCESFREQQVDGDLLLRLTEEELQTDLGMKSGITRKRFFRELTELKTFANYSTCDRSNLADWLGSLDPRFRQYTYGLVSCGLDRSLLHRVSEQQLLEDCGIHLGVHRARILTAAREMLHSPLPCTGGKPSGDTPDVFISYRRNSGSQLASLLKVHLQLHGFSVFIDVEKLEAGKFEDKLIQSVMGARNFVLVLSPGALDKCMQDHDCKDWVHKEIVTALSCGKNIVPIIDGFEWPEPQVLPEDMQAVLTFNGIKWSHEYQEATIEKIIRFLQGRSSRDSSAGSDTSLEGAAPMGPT
structure (smiles),measurement,setting,value
CO[C@H]1/C=C/O[C@@]2(C)Oc3c(C)c(O)c4c(O)c(c5c(c4c3C2=O)NC2(CCN(CC(C)C)CC2)N=5)=NC(=O)/C(C)=C\C=C\[C@H](C)[C@H](O)[C@@H](C)[C@@H](O)[C@@H](C)[C@H](OC(C)=O)[C@@H]1C,survival,[1],5.5 (inactive)
same,z-score,[2]; [21],1.35 (inactive)
same,z-score,[2]; [22],1.35
CO[C@H]1/C=C/O[C@@]2(C)Oc3c(C)c(O)c4c(O)c(c(C=NN5CCN(C)CC5)c(O)c4c3C2=O)NC(=O)/C(C)=C\C=C\[C@H](C)[C@H](O)[C@@H](C)[C@@H](O)[C@@H](C)[C@H](OC(C)=O)[C@@H]1C,inhibition,"[3]; at 0.5 µM, stronger effect = higher value",-11% (inactive)
same,inhibition,"[3]; measured here: combination with BGB IC20, at 0.005 µM",-12.4%
same,inhibition,"[3]; measured here: combination with BGB IC40, at 0.005 µM",-11.3%
same,inhibition,[3]; [23],7.63%
same,inhibition,"[3]; measured here: combination with cisplatin, at 0.5 µM, stronger effect = higher value",-13.1%
same,inhibition,"[3]; measured here: combination with cisplatin, at 5 µM, stronger effect = higher value",25%
same,inhibition,"[4]; BGB combo, at 5 µM",2%
same,inhibition,[4]; at 0.5 µM,2.94% (inactive)
same,inhibition,"[4]; cisplatin combo, at 5 µM",-6.32%
same,inhibition,[4]; [24],7.7%
same,inhibition,[4]; [25],10.2%
same,inhibition,"[4]; single agent, at 5 µM",0.074%
same,inhibition,"[5]; BGB IC20 combo, at 0.005 µM",6.74%
same,inhibition,"[5]; BGB IC40 combo, at 0.005 µM",-7.18%
same,inhibition,"[5]; BGB IC40 combo, at 0.05 µM",33.5%
same,inhibition,[5]; at 0.5 µM,-10.8% (inactive)
same,inhibition,"[5]; cisplatin combo, at 0.05 µM",33.5%
same,inhibition,"[5]; cisplatin combo, at 0.5 µM",-9.79%
same,inhibition,"[5]; cisplatin combo, at 5 µM",-23.1%
same,inhibition,"[5]; measured here: 5 uM single agent, at 5 µM",-0.291%
same,inhibition,[6]; at 0.5 µM,-13.7% (inactive)
same,inhibition,[6]; [23],-25.4%
same,inhibition,[6]; [26],34.7%
same,inhibition,[6]; [27],6.61%
same,inhibition,[7]; at 0.5 µM,-9.22% (inactive)
same,inhibition,"[7]; measured here: with BGB IC20, at 0.5 µM",-34.1%
same,inhibition,"[7]; measured here: with BGB IC20, at 5 µM",19.8%
same,inhibition,"[7]; measured here: with cisplatin IC20, at 0.5 µM",-3.74%
same,inhibition,"[7]; measured here: with cisplatin IC20, at 5 µM",32.8%
same,inhibition,"[7]; single agent, at 5 µM",32.5%
same,inhibition,[8]; at 0.5 µM,-28.2% (inactive)
same,inhibition,"[8]; measured here: combination with BGB at IC20, at 0.5 µM",-20.5%
same,inhibition,"[8]; measured here: combination with cisplatin at IC20, at 0.5 µM",-57.4%
same,inhibition,[9]; at 0.5 µM,-2.23% (inactive)
same,inhibition,"[9]; measured here: combo with BGB at IC20, at 0.5 µM",-1.06%
same,inhibition,"[9]; measured here: combo with cisplatin at IC20, at 0.5 µM",-3.79%
same,inhibition,[10]; at 0.5 µM,6.08% (inactive)
same,inhibition,"[10]; measured here: inhibition with BGB combination, at 0.05 µM",0.522%
same,inhibition,"[10]; measured here: inhibition with cisplatin combination, at 0.05 µM",-2.06%
same,inhibition,[11]; at 0.5 µM,-16.1% (inactive)
same,inhibition,[11]; [26],-10.3%
same,inhibition,[11]; [27],19.4%
same,inhibition,[12]; at 0.5 µM,-11.2% (inactive)
same,inhibition,"[12]; measured here: BGB combination, at 0.5 µM",-8.37%
same,inhibition,"[12]; measured here: BGB combination, at 5 µM",1.85%
same,inhibition,"[12]; measured here: cisplatin combination, at 0.5 µM",-22.5%
same,inhibition,"[12]; measured here: cisplatin combination, at 5 µM",4.56%
same,inhibition,"[13]; BGB combination, concentration series, at 5 µM",33.9%
same,inhibition,[13]; at 0.5 µM,4.15% (inactive)
same,inhibition,"[13]; cisplatin combination, concentration series, at 5 µM",22%
same,inhibition,[14],-6.54% (inactive)
same,inhibition,[14]; measured here: combo with BGB IC20,-11%
same,inhibition,[14]; measured here: combo with cisplatin IC20,-7.29%
same,inhibition,[15]; at 0.5 µM,-5.85% (inactive)
same,inhibition,"[15]; cisplatin combination, at 0.5 µM",-3.4%
same,inhibition,"[15]; cisplatin combination, at 5 µM",-36.2%
same,inhibition,"[15]; measured here: BGB IC40 combination 0.05 uM, at 0.05 µM",-6.21%
same,inhibition,"[15]; single agent, at 5 µM",-1.11%
same,inhibition,[16]; at 0.5 µM,-18.2% (inactive)
same,inhibition,"[16]; cisplatin combo, at 5 µM",4.58%
same,inhibition,"[16]; measured here: BGB IC40 combination, at 0.05 µM",-7.26%
same,inhibition,[16]; [26],-16%
same,inhibition,"[16]; single agent, at 5 µM",-21.9%
same,inhibition,[17]; at 0.5 µM,-32.1% (inactive)
same,inhibition,[17]; [24],-8.55%
same,inhibition,[17]; [25],-44%
same,inhibition,"[17]; single agent, at 0.05 µM",6.37%
same,inhibition,"[17]; single agent, at 5 µM",27.5%
C=C1/C(=C\C=C2/CCC[C@]3(C)[C@@H]([C@H](C)CCCC(C)(C)O)CC[C@@H]23)C[C@@H](O)C[C@@H]1O,survival,[1],89.6 (inactive)
same,outcome,[18],inactive
same,z-score,[2]; [21],-0.162 (inactive)
same,z-score,[2]; [22],-0.598
O=C(OC1C[C@@H]2CC3C[C@H](C1)N2CC3=O)c1c[nH]c2ccccc12 (stereo not given in full),z-score,[2]; [21],0.403 (inactive)
same,z-score,[2]; [22],-0.707
CC(=O)O[C@@]12CO[C@@H]1C[C@H](O)[C@@]1(C)C(=O)[C@H](O)C3=C(C)[C@@H](OC(=O)[C@H](O)[C@@H](NC(=O)OC(C)(C)C)c4ccccc4)C[C@](O)([C@@H](OC(=O)c4ccccc4)[C@H]21)C3(C)C,z-score,[2]; [21],-2.05 (inactive)
same,z-score,[2]; [22],0.54
CO[C@H]1O[C@@H]2O[C@@]3(C)CC[C@H]4[C@H](C)CC[C@@H]([C@H]1C)[C@@]24OO3,outcome,[18],inactive
same,remaining NAD,[19],10 nM (inactive)
CN(C)CC/C=C1/c2ccccc2COc2ccccc21,remaining activity,[20],123% (inactive)
CCN(CC)CCOc1ccc(C(=C(Cl)c2ccccc2)c2ccccc2)cc1,z-score,[2]; [21],-0.453 (inactive)
same,z-score,[2]; [22],-0.778
same,remaining NAD,[19],10 nM (inactive)
